# The supplement of paper PMC8728848
# The full list was thinned out, with the strongest signals kept by preference.
# Experiments:
# Test in all cases: glycan array binding signal (z-score within array); higher = stronger binding
# Conditions in all cases: glycan notation: IUPAC condensed, linker removed
# [1] = tested on: Gal(b1-3)[Fuc(a1-4)]GlcNAc(b1-2)Man(a1-3)[Gal(b1-3)[Fuc(a1-4)]GlcNAc(b1-2)Man(a1-6)]Man(b1-4)GlcNAc(b1-4)[Fuc(a1-6)]GlcNAc
# Method in brief: (§1)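 Arrays were curated from the Consortium for Functional Glycomics database, 3228 in total, and kept only where the protein sequence was available. Binding is expressed as a within-array Z-score. This score was averaged across arrays of the same protein sequence at different concentrations or buffers and across linkers, and negative values can be read as non-binding.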
# [2] = tested on: Gal(b1-4)GalNAc(b1-3)[Fuc(a1-2)]Gal(b1-4)GlcNAc
# Method in brief: as §1
# [3] = tested on: Gal(b1-4)GlcNAc(b1-2)Man(a1-3)Man(b1-4)GlcNAc(b1-4)GlcNAc
# Method in brief: as §1
# [4] = tested on: Gal(b1-4)GlcNAc(b1-2)Man(a1-3)[Gal(b1-4)GlcNAc(b1-2)Man(a1-6)]Man(b1-4)GlcNAc(b1-4)[Fuc(a1-6)]GlcNAc
# Method in brief: as §1
# [5] = tested on: Gal(b1-4)GlcNAc(b1-2)Man(a1-3)[GlcNAc(b1-2)Man(a1-6)]Man(b1-4)GlcNAc(b1-4)GlcNAc
# Method in brief: as §1
# [6] = tested on: Gal(b1-3)[Fuc(a1-4)]GlcNAc(b1-3)Gal(b1-4)GlcNAc
# Method in brief: as §1
# [7] = tested on: Gal(b1-3)[Fuc(a1-4)]GlcNAc(b1-6)GalNAc
# Method in brief: as §1
# [8] = tested on: Gal(b1-4)GlcNAc(b1-2)Man(a1-6)Man(b1-4)GlcNAc(b1-4)GlcNAc
# Method in brief: as §1
# [9] = tested on: Gal(b1-3)[Fuc(a1-4)]GlcNAc(b1-3)Gal(b1-4)[Fuc(a1-3)]GlcNAc
# Method in brief: as §1
# [10] = tested on: Gal(b1-4)GlcNAc(a1-6)Gal(b1-4)GlcNAc
# Method in brief: as §1
# [11] = tested on: Gal(b1-4)GlcNAc(b1-2)Man(a1-3)[Man(a1-6)]Man(b1-4)GlcNAc(b1-4)GlcNAc
# Method in brief: as §1
# [12] = tested on: Gal(b1-3)[Fuc(a1-4)]GlcNAc(b1-3)Gal(b1-3)[Fuc(a1-4)]GlcNAc
# Method in brief: as §1
# [13] = tested on: Gal(b1-4)GlcNAc(b1-2)Man(a1-3)[Gal(b1-4)GlcNAc(b1-2)Man(a1-6)]Man(b1-4)GlcNAc(b1-4)GlcNAc
# Method in brief: as §1
# [14] = tested on: Gal(b1-4)GlcNAc(b1-2)Man(a1-6)[Man(a1-3)]Man(b1-4)GlcNAc(b1-4)GlcNAc
# Method in brief: as §1
# [15] = tested on: Gal(b1-3)[Fuc(a1-4)]GlcNAc
# Method in brief: as §1
# [16] = tested on: Gal(b1-3)[Neu5Ac(a2-6)]GalNAc
# Method in brief: as §1
# Gal(b1-4)Glc6S = tested on: Gal(b1-4)Glc6S
# Method in brief: as §1
# Gal(b1-4)Gal = tested on: Gal(b1-4)Gal
# Method in brief: as §1
# [17] = tested on: Gal(b1-4)GlcNAc(b1-2)Man(a1-6)[GlcNAc(b1-2)Man(a1-3)]Man(b1-4)GlcNAc(b1-4)GlcNAc
# Method in brief: as §1
# Gal(b1-4)GlcNAc(b1-2)Man = tested on: Gal(b1-4)GlcNAc(b1-2)Man
# Method in brief: as §1
substance,measurement,setting,value
"BambL (Burhholderia ambifaria), Q0B4G1",glycan array binding signal (z-score),[1],-0.066
same,glycan array binding signal (z-score),[2],-0.283
same,glycan array binding signal (z-score),[3],-0.313
same,glycan array binding signal (z-score),[4],0.351
same,glycan array binding signal (z-score),[5],-0.301
"Wza (Escherichia coli), P0A930",glycan array binding signal (z-score),[6],1.14
same,glycan array binding signal (z-score),[7],2.92
same,glycan array binding signal (z-score),[8],1.02
"SpGH101 (Streptococcus pneumoniae), Q8DR60",glycan array binding signal (z-score),[1],0.539
same,glycan array binding signal (z-score),[9],-0.146
same,glycan array binding signal (z-score),[10],-0.178
same,glycan array binding signal (z-score),[11],-0.069
"SiiE (Salmonella typhimurium), A0A0H3NVH0",glycan array binding signal (z-score),[12],-0.613
same,glycan array binding signal (z-score),[13],2.4
same,glycan array binding signal (z-score),[14],0.213
Epa22,glycan array binding signal (z-score),[15],-0.223
same,glycan array binding signal (z-score),[16],3.02
same,glycan array binding signal (z-score),Gal(b1-4)Glc6S,-0.061
same,glycan array binding signal (z-score),[4],1.95
Actinohivin (Actinomycete K97),glycan array binding signal (z-score),[1],2.06
AgI/II Vhelical-GFP (Streptococcus mutans),glycan array binding signal (z-score),[7],1.08
same,glycan array binding signal (z-score),Gal(b1-4)Gal,2.56
same,glycan array binding signal (z-score),Gal(b1-4)Glc6S,-0.148
same,glycan array binding signal (z-score),[17],-0.18
LcI (Legionella pneumophila),glycan array binding signal (z-score),Gal(b1-4)GlcNAc(b1-2)Man,0.449
